Screens: PubChem, National Center for Advancing Translational Sciences (NCATS)
This is a sample that favours compounds with a hit; in the whole collection about 17% have one here.
DT40 TDP1 no CPT: qHTS for Inhibitors of human tyrosyl-DNA phosphodiesterase 1 (TDP1): qHTS in cells in absence of CPT; DT40 Tdp1-/- hTDP1 cells, no CPT, ATP luminescence, 48 h; Potency, µM (doses to about 46.2 µM), hits mostly inhibitors; 420,000 compounds, 15% hits; AID 686978, 2013; further: nearly all actives have a fitted effect of over 55% in size
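Chicken DT40 Tdp1-/- cells stably complemented with human TDP1 were seeded at 400 cells/well with DMSO in place of 20 nM camptothecin. After compound pinning, cells grew at least 48 hr at 37 °C; viability read by CellTiter-Glo luminescence.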
TDP1 inh: qHTS Assay for Inhibitors of Tyrosyl-DNA Phosphodiesterase (TDP1). Potency, µM (series often up to 130 µM), actives largely listed as inhibitors. recombinant TDP1, AlphaScreen DNA substrate cleavage. AID 485290, 2010. Tyrosyl-DNA phosphodiesterase 1 (Homo sapiens), Q9NUW8. 350,000 compounds, 0.28% hits; further: nearly all actives have a fitted effect of over 40% in size
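E. coli-derived human Tdp1, 1 nM final. Cpd preinc 15 min RT; substrate 15 nM final, 5 min RT; AS bead mix 10 ug/ml final, 10 min RT. Signal loss = tyrosine-FITC cleavage. No-enzyme wells = max signal.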
ClpP mod: qHTS Assay for Activators of ClpP. purified B. subtilis ClpP, FRET peptide cleavage, 20 min. Potency, µM (top dose mostly 57.5 µM). 340,000 compounds, 1.9% hits; active means well fitted falling curve with a large enough effect; inconclusive means small, poorly fitted or top-dose-only effect; inactive means no such curve, though single readings can be large or run the other way; further: the source files actives as falling curves though it sought activators and does not explain the sign; nearly all actives have a fitted effect of over 65% in size
Target sequence (P80244 whole entry, looked up): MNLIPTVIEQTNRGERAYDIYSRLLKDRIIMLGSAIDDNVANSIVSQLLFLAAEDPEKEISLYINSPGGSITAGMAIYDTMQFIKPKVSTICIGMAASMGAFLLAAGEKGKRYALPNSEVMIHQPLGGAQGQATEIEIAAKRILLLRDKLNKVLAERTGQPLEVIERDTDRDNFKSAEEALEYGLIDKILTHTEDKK
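Buffer: 100 mM Tris/HCl pH8, 100 mM KCl, 0.05% low protease BSA, 2.5% glycerol, 0.01% Tween-20. ClpP 10 microg/mL final; 20 min RT; delta FRET normalized to ADEP and DMSO controls.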
DT40 TDP1 CPT: qHTS for Inhibitors of human tyrosyl-DNA phosphodiesterase 1 (TDP1): qHTS in cells in presence of CPT; chicken DT40 Tdp1-/-;hTDP1 cells + 20 nM CPT, ATP luminescence, 48 h; Potency, µM (titrated, usually from 46.2 µM), actives largely listed as inhibitors; 420,000 compounds, 12% hits; further: nearly all actives have a fitted effect of over 55% in size
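Cell growth measured by CellTiter-Glo luminescence after a minimum 48 h, 37 C compound exposure with 20 nM CPT in Tdp1-knockout DT40 cells stably expressing hTDP1, seeded 400/well; qHTS titration format.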
Hits are given with their value; [ ] = remark or other dose. Unless noted, the call rests on the fitted dose curve; in most records, active means well fitted curve in the direction sought with a large enough effect; inconclusive means small, poorly fitted or top-dose-only effect, or another doubt; inactive means no such curve, though single readings can be large; an effect the other way counts as inactive or inconclusive.

What do the screens show for `CC(C)c1ccc(NC(=O)C2Cc3c(-c4ccc(Cl)cc4)ccnc3O2)cc1` (configuration not stated)?
DT40 TDP1 no CPT: 9.2µM; ClpP mod: inconclusive; DT40 TDP1 CPT: 16µM

How did CC(=O)Nc1ccc(SCC(=O)c2cc(C)n(-c3ccccc3)c2C)cc1 do in these assays?
DT40 TDP1 no CPT: inactive; TDP1 inh: inactive; ClpP mod: inconclusive; DT40 TDP1 CPT: inactive

Results for Oc1ccc(N2CCN(c3ccnc4cc(Cl)ccc34)CC2)cc1 ?
DT40 TDP1 no CPT: 23µM; TDP1 inh: inactive; DT40 TDP1 CPT: inconclusive

Results for COc1ccc2ccccc2c1CN1CCCC(n2cc(C(=O)N3CCCC3)nn2)C1 (configuration not stated) ?
DT40 TDP1 no CPT: inactive; DT40 TDP1 CPT: inactive

Results for O=C1NC(c2ccc(-c3ccccc3[N+](=O)[O-])o2)C(C(=O)c2ccc(F)cc2)C(O)(C(F)(F)F)N1 (configuration not stated) ?
DT40 TDP1 no CPT: inconclusive; TDP1 inh: inactive; ClpP mod: inactive; DT40 TDP1 CPT: inconclusive

Results for O=C(C[n+]1cccc(Br)c1)c1cc(Cl)ccc1Cl ?
DT40 TDP1 no CPT: inconclusive; ClpP mod: inactive; DT40 TDP1 CPT: inconclusive

How did CCCNC(=O)c1cc(S(=O)(=O)N2CCc3ccccc32)cn1C do in these assays?
DT40 TDP1 no CPT: 18.4µM; ClpP mod: inactive; DT40 TDP1 CPT: 23.1µM

Results for COc1ccc(CCN(C)C(=O)c2cc(S(=O)(=O)N3CCCCC3)ccc2Cl)cc1OC ?
DT40 TDP1 no CPT: 23.1µM; TDP1 inh: inactive; DT40 TDP1 CPT: inconclusive

How did COc1ccc(-c2cc(C(=O)N3CCCCCC3)c3ccccc3n2)cc1 do in these assays?
DT40 TDP1 no CPT: inconclusive; TDP1 inh: inconclusive; ClpP mod: 6.31µM; DT40 TDP1 CPT: inconclusive

How did Cc1ccc(NC(=O)C2(c3ccccc3)CC2(Cl)Cl)cc1C (configuration not stated) do in these assays?
DT40 TDP1 no CPT: 16.4µM; TDP1 inh: inactive; ClpP mod: inactive; DT40 TDP1 CPT: inconclusive

Results for N[C@H](C(=O)O)[C@@H](O)c1ccc(O)c(O)c1 ?
DT40 TDP1 no CPT: inactive; DT40 TDP1 CPT: inconclusive

How did Cc1ccc(NC(=O)COc2coc(CN3CCc4ccccc43)cc2=O)c(C)c1 do in these assays?
DT40 TDP1 no CPT: 14.6µM; TDP1 inh: inactive; ClpP mod: inactive; DT40 TDP1 CPT: inconclusive

Results for COc1ccc(N2CCN(C(=O)CSc3nc4[nH]ncc4c(=O)n3-c3cccc4ccccc34)CC2)cc1 ?
DT40 TDP1 no CPT: 7.3µM; TDP1 inh: inactive; ClpP mod: inactive; DT40 TDP1 CPT: 6.5µM

What do the screens show for `O=C(NC1CCCC1)c1cnn2c1NC(=C1CC1)C=C2C(F)F`?
DT40 TDP1 no CPT: inconclusive; ClpP mod: inactive; DT40 TDP1 CPT: inconclusive

What do the screens show for `CN(C)S(=O)(=O)N(CC(=O)NCCSc1ccc(Cl)cc1)c1ccccc1`?
DT40 TDP1 no CPT: inconclusive; TDP1 inh: inactive; ClpP mod: inactive; DT40 TDP1 CPT: inconclusive

Results for CSc1cccc(NC(=O)CCCOc2ccc(Cl)cc2C)c1 ?
DT40 TDP1 no CPT: inconclusive; TDP1 inh: inactive; ClpP mod: inactive; DT40 TDP1 CPT: 18.4µM

What do the screens show for `COCCN(C(=O)CSc1nnc(C)n1-c1ccc(C)cc1)c1c(N)n(Cc2ccccc2)c(=O)[nH]c1=O`?
DT40 TDP1 no CPT: inactive; ClpP mod: inactive; DT40 TDP1 CPT: inactive

Results for C=CC[C@@H](CC(=O)N[C@@H](CO)Cc1ccccc1)C(=O)N[C@@H](COC(=O)[C@H](CC=C)CC(=O)OC(C)(C)C)Cc1c[nH]c2ccccc12 ?
DT40 TDP1 no CPT: 21µM; TDP1 inh: inactive; ClpP mod: inactive; DT40 TDP1 CPT: inconclusive

What do the screens show for `Cc1noc(C)c1C(=O)OC(C)C(=O)Nc1ccc(C(N)=O)cc1` (configuration not stated)?
DT40 TDP1 no CPT: inactive; TDP1 inh: inactive; ClpP mod: inactive; DT40 TDP1 CPT: inactive

How did CCOC(=O)c1ccccc1NC(=O)COC(=O)CC(C)(C)CC1=NS(=O)(=O)c2ccccc2N1 do in these assays?
DT40 TDP1 no CPT: inconclusive; TDP1 inh: inactive; ClpP mod: inactive; DT40 TDP1 CPT: inconclusive

What do the screens show for `Fc1ccccc1/C=N/n1cc(-c2ccccc2)[nH]c1=S`?
DT40 TDP1 no CPT: 8.2µM; TDP1 inh: inactive; DT40 TDP1 CPT: 14.6µM

Results for Cc1ccc(C(NC(=O)C2CCCCC2)c2c(O)ccc3ccccc23)cc1 (configuration not stated) ?
DT40 TDP1 no CPT: 20.6µM; TDP1 inh: inactive; ClpP mod: inconclusive; DT40 TDP1 CPT: 16.4µM

How did COc1ccc(N2CCN(C(=O)c3ccc(CNS(=O)(=O)c4cc(C)ccc4C)cc3)CC2)cc1 do in these assays?
DT40 TDP1 no CPT: 14.6µM; TDP1 inh: inactive; ClpP mod: inactive; DT40 TDP1 CPT: 20.6µM

Results for Cc1cc(C)cc(C(=O)N(Cc2nc(-c3ccc(Cl)cc3)no2)C(C)C)c1 ?
DT40 TDP1 no CPT: 18µM; TDP1 inh: inactive; ClpP mod: inactive; DT40 TDP1 CPT: 21µM

What do the screens show for `COc1ccc(CCNc2oc(COc3ccc(F)cc3)nc2C#N)cc1`?
DT40 TDP1 no CPT: inconclusive; TDP1 inh: inactive; ClpP mod: inactive; DT40 TDP1 CPT: 18µM

How did Cc1ccc(CN2CCOc3ccc(CN4CCC(Oc5cccnc5)CC4)cc3C2)o1 do in these assays?
DT40 TDP1 no CPT: inconclusive; DT40 TDP1 CPT: inactive[9.04 µM]

What do the screens show for `COC(=O)c1ccccc1C(=O)N1CCC(CCC(=O)NC2CC2)CC1`?
DT40 TDP1 no CPT: inactive; TDP1 inh: inactive; ClpP mod: inactive; DT40 TDP1 CPT: inactive

Results for COc1ccc(C)cc1S(=O)(=O)NCC(c1ccc(N(C)C)cc1)N1CCc2ccccc21 (configuration not stated) ?
DT40 TDP1 no CPT: inconclusive; TDP1 inh: inactive; ClpP mod: inconclusive; DT40 TDP1 CPT: inconclusive

What do the screens show for `CCOC(=O)[C@H]1[C@H]2COc3ccc(C)cc3[C@@H]2N2C(=O)c3cc(Cl)ccc3NC(=O)[C@@]12C`?
DT40 TDP1 no CPT: inconclusive; TDP1 inh: inactive; ClpP mod: inactive; DT40 TDP1 CPT: inconclusive

Results for COc1cc2c(cc1OC)CN(C(=O)c1cccs1)CC2 ?
DT40 TDP1 no CPT: inconclusive; TDP1 inh: inactive; ClpP mod: inactive; DT40 TDP1 CPT: inactive

How did c1ccc(C2=Nc3ccccc3OC2)cc1 do in these assays?
DT40 TDP1 no CPT: 11.2µM; TDP1 inh: inactive; ClpP mod: inconclusive; DT40 TDP1 CPT: 17.8µM

How did COc1ccc(C(=O)N2CCN(c3ccccn3)CC2)cc1 do in these assays?
DT40 TDP1 no CPT: inactive; TDP1 inh: inactive; ClpP mod: inactive; DT40 TDP1 CPT: inactive

How did CCn1cc([N+](=O)[O-])c(C(=O)Nc2c(C)nn(Cc3c(F)c(F)c(F)c(F)c3F)c2C)n1 do in these assays?
DT40 TDP1 no CPT: inactive; TDP1 inh: inactive; ClpP mod: inactive; DT40 TDP1 CPT: inconclusive

How did COc1ccc(-c2cc3nc(-c4ccccc4)cc(N4CCN(C(=O)c5ccoc5)CC4)n3n2)cc1 do in these assays?
DT40 TDP1 no CPT: 8.2µM; ClpP mod: inactive; DT40 TDP1 CPT: inconclusive

How did CCc1noc(C)c1C(=O)NNC(=O)COc1ccc(Br)cc1 do in these assays?
DT40 TDP1 no CPT: inactive; TDP1 inh: inactive; ClpP mod: inactive; DT40 TDP1 CPT: inactive

How did COc1ccccc1C1CC(c2ccc(Cl)cc2)Nc2ncnn21 (configuration not stated) do in these assays?
DT40 TDP1 no CPT: 21µM; TDP1 inh: inactive; ClpP mod: inactive; DT40 TDP1 CPT: 15µM
